# Results: ChEMBL document CHEMBL3988442, “University of Dundee, Small-Polar-MMV Screening Library” (2021)
# Screen size: about 69,000 compounds; about 420 (0.61%) showed an effect of 50% or more. For the sample, strong results were picked, then their nearest neighbours and some compounds at random.
# Molecular target: T1, Histidine--tRNA ligase (Leishmania infantum) (UniProt A4I591)
# T1 sequence (whole entry): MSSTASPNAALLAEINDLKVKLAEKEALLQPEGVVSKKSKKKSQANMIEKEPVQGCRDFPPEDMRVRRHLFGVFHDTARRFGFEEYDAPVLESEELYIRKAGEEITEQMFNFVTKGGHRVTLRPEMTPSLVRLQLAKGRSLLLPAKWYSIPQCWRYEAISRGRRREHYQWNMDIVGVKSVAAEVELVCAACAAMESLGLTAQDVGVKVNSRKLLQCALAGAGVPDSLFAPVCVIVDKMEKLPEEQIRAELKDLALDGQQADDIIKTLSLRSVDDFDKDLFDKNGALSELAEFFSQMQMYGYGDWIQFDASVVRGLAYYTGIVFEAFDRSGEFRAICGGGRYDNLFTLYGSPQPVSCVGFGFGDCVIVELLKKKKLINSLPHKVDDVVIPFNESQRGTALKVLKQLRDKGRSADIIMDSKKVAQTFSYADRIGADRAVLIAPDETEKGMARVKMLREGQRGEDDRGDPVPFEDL
# Test: Leishmania infantum Histidine tRNA synthetase (LdHisRS)
# Type: functional
# Design: scale not given: in the data most compounds retested in dose-response had high values
# Settings: 30 µM
row,SMILES,Percent Effect [%]
1,COCCN1CCCc2sc(C(=O)NCC3CCCO3)nc21 (stereo not given),52.8
2,O=C1CC(c2ccncc2)c2c(c(C(=O)O)cn2-c2ccc(F)cc2)N1 (stereo not given),29.1
3,O=C(O)c1ccccc1-c1ccc(CN2CC(c3ccncn3)C2)o1,29.4
4,CNC(=O)[C@@]12CCO[C@@H]1CCN(S(=O)(=O)c1ccc(C)cc1)C2,-5
5,Cc1nccn1-c1ccc(NS(=O)(=O)c2cccnc2)cn1,33.7
6,CC(C)C1CCCN1C(=O)Nc1ccc(=O)n(C)c1 (stereo not given),119
7,COC[C@@H]1CC[C@H]2[C@H](CCN2S(=O)(=O)c2ccc(C)cc2)O1,2.65
8,NC(=O)C1=NN2C(=NS(=O)(=O)c3ccccc32)N1,14.8
9,CCCOc1ccc(C(=O)N2CC[C@H]3CC[C@@H](C2)N3)cc1Cl,9.17
10,CC(C)(C)c1cc(NC(=O)CN2CCn3c(nnc3C3CC3)C2)on1,1.79
11,CCCS(=O)(=O)N1C[C@@H](c2nc(C)no2)C[C@H]2OCC[C@H]21,11.7
12,COCCN(C)C(=O)c1nc2c(s1)CCCN2c1ncccn1,17.5
13,COCCOc1ncccc1C(=O)N1CCCCC1c1nccs1 (stereo not given),14.9
14,Fc1cccc(N2C[C@H]3CCN(c4cccnc4)C[C@H]3C2)c1,61.5
15,O=C(c1nc2c(s1)CCCN2CC1CC1)N1CCOCC1,94
16,COC[C@@]12CCO[C@@H]1CCN(C(=O)Cc1ccccc1F)C2,11.4
17,Cn1ccc2c(-c3cc(N)nc(N4CCOCC4)n3)ccnc21,19.1
18,CCC1=N[C@@]2(CC[C@@H]3CN(Cc4ccccc4C)C[C@@H]32)C(=O)N1C,10
19,O=C(c1ccc(F)cc1)N1C[C@@H]2CCN(c3cccnc3)C[C@@H]2C1,20.6
20,Cc1cc(N2CCC(Cc3ccccc3)CC2)nc(-c2ccncc2)n1,62.5
21,CS(=O)(=O)N1CCCC(Cc2ccnc3ccncc23)CC1 (stereo not given),80.2
22,Cc1ncc(C(=O)N2CC[C@@]3(O)CCN(C(=O)N(C)C)C[C@H]3C2)cn1,10.6
23,Cc1ccc(-n2nc(C)c3c2NC(=O)CC3c2cnc(N)s2)cc1 (stereo not given),17.3
24,Brc1ccc(C2(CNCc3cc[nH]c3)CCOCC2)cc1,52.1
25,Cc1nccn1CCCn1cncc1-c1ccc2c(c1)CCC(C)N2C (stereo not given),83.2
26,CNC(=O)NC(=O)CN1CCN(CC2CC2)c2ccccc21,31.2
27,O=C(c1nc2c(s1)CCCN2CC1CC1)N1CCCC1,40

row,SMILES,Percent Effect [%]
1,CSc1ccccc1C(=O)N1C[C@H]2CC[C@@H]1CN(C(=O)C1CCC1)C2,14.5
2,O=C(c1cccnc1-c1ccoc1)N1C[C@H]2CC[C@@H]1C2,1.43
3,Cc1ccc(S(=O)(=O)Nc2ccc(=O)n(C)c2)cc1,77.5
4,O=C(c1ccccn1)N1CC[C@H]2C(=O)N(c3ccsc3)CCO[C@H]2C1,18
5,CN(C)C[C@@H]1C[C@@H]2CN(C(=O)Cc3cccs3)CC[C@@H]2N1C,6.42
6,COc1cc(C(=O)N2CCO[C@H]3[C@H](OCC4CC4)CC[C@@H]32)ccc1F,12.1
7,CS(=O)(=O)N1C[C@@H](NC(=O)c2ccno2)[C@@H]2OCCC[C@@H]21,-4.54
8,Cc1oncc1C(=O)N1CC[C@H]2[C@H](CO[C@@H]2CNS(C)(=O)=O)C1,28.6
9,O=C(Nc1cccnc1)C1=Cc2ccccc2OC1,25
10,NCC1Cc2cccc(-c3nccc(N4CCC(O)CC4)n3)c2O1 (stereo not given),34.3
11,Cc1ncsc1CNc1cccc(OCCN2CCCC2)c1,25.2
12,O=C(c1cscn1)N1C[C@H](OCc2cccnc2)[C@H]2COC[C@H]21,9.72
13,CNc1nc2c(s1)C(c1ccc(Cl)cc1Cl)CC(=O)N2 (stereo not given),62.5
14,CCCn1cc(-c2cc(-c3cnc(OC)nc3)c(C#N)c(N)n2)c(C)n1,16.4
15,CNC1CCN(C2CCN(c3ccc(-c4ccco4)cc3)CC2)CC1,42.1
16,CCc1cc(N2CCC(F)(F)CC2)n2nc(C)c(C)c2n1,61.7
17,COc1ccnc(N2C[C@@H]3CC[C@H](C2)N(CC2CCC2)C3=O)n1,19.4
18,O=c1[nH]nc(CNCc2ccc(OC34CCCN(CC3)C4)cc2)[nH]1 (stereo not given),17.6
19,CC(C)NC(=O)N1CC[C@H]2[C@H]1CCN2c1ncccn1,15.4
20,COc1cccc(CN2CC3(CCNCC3)CCC2=O)c1OC,8.57
21,CS(=O)(=O)N[C@@H]1CN(C(=O)c2ccccn2)C[C@@H]2CCCO[C@@H]21,15.6
22,COc1cccn(CC(=O)N(C)Cc2ccoc2)c1=O,47.6
23,O=C(NCc1ccco1)[C@@H]1CC[C@@H]2[C@@H](CCN2Cc2ccc(F)cc2)O1,69.9
24,O=C(Nc1ccccc1Cl)N1CCN(CC2CC2)[C@@H]2CS(=O)(=O)C[C@@H]21,8.2
25,CC(C)NC(=O)c1sc2ccccc2c1[C@H]1CC[C@H](CN)CC1,8.45
26,CC(=O)Nc1ccc2nc(-c3nccn3CC(C)(C)CO)ccc2c1,10.6
27,CC1CCCN(Cc2coc(-c3cccc(F)c3)n2)C1 (stereo not given),13.7

row,SMILES,Percent Effect [%]
1,CC(=O)c1ccc(C(=O)N2C[C@@H]3CC[C@H](C2)N(Cc2ccccc2)C3)s1,30.1
2,Cc1ccc(C)c(OC(C)C(=O)NCCNc2cccnc2)c1 (stereo not given),60.6
3,Cn1nc2c(cc1=O)CN(Cc1nnc(C3CC3)o1)CC2,97.9
4,CC(C)CN1C[C@H]2C[C@H](C(=O)N3CCCC3)[C@@H](C1)O2,13.2
5,CN(C)C[C@H]1OC[C@@H]2CCN(C(=O)Cc3cccs3)C[C@@H]21,7.89
6,CC(C)c1cc(N2CCC(C(C)N3CCCC3)CC2)n2nccc2n1 (stereo not given),69.4
7,Clc1cc(NCc2ncc[nH]2)nc2[nH]ccc12,10.8
8,O=C1[C@@H]2CCN(Cc3ccoc3)C[C@@H]2OCCN1Cc1cccnc1,15.3
9,CCCn1nc2c(cc1=O)CN(Cc1nc(C)c(C)o1)CC2,13.2
10,NC(=O)c1cc(-c2cccc(C(=O)O)c2)cs1,15.8
11,CCN1CCN(Cc2coc(-c3cccc(F)c3)n2)CC1,21.9
12,Cc1nc(CN2CCCC2c2ccsc2)nc2ccccc12 (stereo not given),54
13,CN1C[C@H](c2ccccc2)[C@H]2CN(C(=O)Cc3ccc(O)cc3)CC[C@H]21,5.59
14,Fc1ccc(F)c(CN2CCC(c3cc4ncccc4cn3)CC2)c1,35.2
15,COc1ccc(-n2c(CCC(=O)O)nc3ccccc32)cc1CO,60
16,CCS(=O)(=O)N1C[C@H]2CN(Cc3cccnc3)C(=O)[C@H]2C1,0
17,CCn1nc2c(cc1=O)CN(Cc1nc(-c3ccco3)no1)CC2,33
18,CC(C)N1CCN2C(=O)N(C3CCCCC3)C[C@H]2C1,18.9
19,Cc1ccc(NS(=O)(=O)c2cnn(Cc3ccccc3)c2)c(C(=O)O)c1,23.9
20,Cn1cc(NC(=O)N2CCC(c3ccccc3)CC2)ccc1=O,102
21,CC(C)c1nccn1-c1cccc(C2CCCN(C3CCCC3)C2)n1 (stereo not given),22.9
22,C[C@H](NS(C)(=O)=O)C(=O)NCc1cc(-c2ccco2)n(CC(F)(F)F)n1,-80
23,O=C(c1cnccn1)N1C[C@@H]2[C@@H](C1)OCC(=O)N2CC1CCCC1,-944
24,O=C(CN1CCc2cncnc2C1)NCCOc1cccc(Cl)c1,18.4
25,Cn1cc(NC(=O)N2CCC(OCc3ccccc3)CC2)ccc1=O,103
26,CC1=N[C@@]2(CC[C@@H]3CN(CC(=O)N(C)C)C[C@@H]32)C(=O)N1CC1CC1,23.1
